Each structure is given as a SMILES string. Values joined by “and” are separate entries in the source; they are usually repeats but may differ in a detail not shown here. Identical values can stand only once. Results filed as inconclusive are left out. Active and inactive are the calls of the source. Unless noted, the call rests on the fitted dose curve; in most records, active means well fitted curve in the direction sought with a large enough effect; inconclusive means small, poorly fitted or top-dose-only effect, or another doubt; inactive means no such curve, though single readings can be large; an effect the other way counts as inactive or inconclusive.

The results in this text go back to PubChem BioAssay (NCATS).

The target of assay [1] is Cytochrome P450 2C9 (Homo sapiens) (UniProt P11712). Description: Cytochrome P450 family 2 subfamily C member 9 (CYP2C9) small molecule antagonists: luciferase biochemical (cell-free) qHTS assay (AID 1645842; active means well fitted curve in the direction sought with a large enough effect in the repeat runs; an effect the other way counts as inactive or inconclusive; further: nearly all actives have a fitted effect of over 55% in size; further: potency means the concentration at half of the fitted maximal effect). The essentials:
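Luminescence, after 20 min with luciferin detection reagent, reflected CYP2C9 turnover during a 1 h NADPH-driven reaction at 37C. Enzyme-substrate mix contained 0.4% bovine serum albumin and was preincubated with compound 10 min at room temperature.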
In general terms: Quantitative high-throughput screening tests each substance at several concentrations.

In assay [2] the target is N-terminal Xaa-Pro-Lys N-methyltransferase 1 (Homo sapiens) (UniProt Q9BV86). Description: Confirmatory qHTS for Inhibitors of N-terminal methyltransferase 1 (NTMT1): MTaseGlo Assay (AID 1645874). Further: nearly all actives have a fitted effect of over 65% in size. Further: potency means the concentration at half of the fitted maximal effect. Summed up: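 qHTS format: NTMT1 125 nM, SAM 100 uM, peptide SPKRIA 1 uM final; 15 min compound preincubation, 30 min reaction at room temperature. MTase-Glo luminescence.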
N-terminal Xaa-Pro-Lys N-methyltransferase 1 (Homo sapiens), sequence (Q9BV86 whole entry, looked up, the tested form may be a part): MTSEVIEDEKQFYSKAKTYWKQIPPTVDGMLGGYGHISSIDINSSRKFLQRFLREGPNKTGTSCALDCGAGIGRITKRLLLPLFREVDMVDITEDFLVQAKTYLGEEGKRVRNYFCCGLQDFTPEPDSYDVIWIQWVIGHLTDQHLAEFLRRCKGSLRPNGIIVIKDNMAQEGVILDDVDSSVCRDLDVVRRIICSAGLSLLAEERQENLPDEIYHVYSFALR
The nature of assay [3]: Primary qHTS for inhibitors of nuclear receptor binding SET domain protein 2 (NSD2) in an isogenic RCH-ACV NSD2 p.E1099K mutant (9B) (AID 1645876). Further: nearly all actives have a fitted effect of over 70% in size. Further: potency means the concentration at half of the fitted maximal effect.
Assay [4] can be described thus: Primary qHTS for inhibitors of nuclear receptor binding SET domain protein 2 (NSD2) in an RCH-ACV wild type WT cells (2C) (AID 1645877). Further: nearly all actives have a fitted effect of over 70% in size. Further: potency means the concentration at half of the fitted maximal effect.
A further assay addresses Papain (Carica papaya) (UniProt P00784). Description: Primary qHTS assay for inhibitors of the protease papain (AID 1645873).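 Further: papain turnover of Z-FR-AMC read as the AMC fluorescence gain over 10 min; series mostly up to about 50 µM.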

Cytochrome P450 2C9 (Homo sapiens), sequence (P11712 whole entry, looked up): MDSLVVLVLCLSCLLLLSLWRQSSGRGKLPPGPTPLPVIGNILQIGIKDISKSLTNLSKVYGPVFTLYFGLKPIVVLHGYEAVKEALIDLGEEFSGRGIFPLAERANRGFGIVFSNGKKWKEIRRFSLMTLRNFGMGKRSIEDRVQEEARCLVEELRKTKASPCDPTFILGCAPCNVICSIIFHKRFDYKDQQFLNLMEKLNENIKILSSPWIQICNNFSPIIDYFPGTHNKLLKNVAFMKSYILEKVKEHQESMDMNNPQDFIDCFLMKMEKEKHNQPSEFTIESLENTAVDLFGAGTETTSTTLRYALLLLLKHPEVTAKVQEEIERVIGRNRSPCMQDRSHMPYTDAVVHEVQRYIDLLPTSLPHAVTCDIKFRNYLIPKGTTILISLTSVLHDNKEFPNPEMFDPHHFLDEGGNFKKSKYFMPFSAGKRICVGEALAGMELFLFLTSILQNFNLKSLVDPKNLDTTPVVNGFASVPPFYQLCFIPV
Papain (Carica papaya), sequence (P00784 whole entry, looked up): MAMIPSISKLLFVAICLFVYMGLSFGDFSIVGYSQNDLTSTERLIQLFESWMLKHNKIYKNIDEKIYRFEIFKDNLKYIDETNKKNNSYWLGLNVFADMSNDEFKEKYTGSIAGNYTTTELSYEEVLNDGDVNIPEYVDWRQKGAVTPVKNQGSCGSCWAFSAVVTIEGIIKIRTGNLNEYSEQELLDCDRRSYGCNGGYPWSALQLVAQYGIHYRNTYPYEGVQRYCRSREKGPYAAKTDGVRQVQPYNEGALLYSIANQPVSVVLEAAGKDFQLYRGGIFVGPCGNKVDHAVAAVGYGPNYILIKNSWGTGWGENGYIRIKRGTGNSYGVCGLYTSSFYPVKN

For the compound `COc1ccc2cc3c(NC(=O)c4ccco4)nn(C)c3nc2c1`, the Potency in assay [1] is 15.1 µM (active). Also, the Potency entry in assay [2] was “inactive”.
For `O=S(=O)(Cc1ccccc1)Nc1ccc(-c2ccc3c(cnn3-c3ccc(F)cc3)c2)c(C(F)(F)F)c1`, the Potency in assay [1] was 6.01 µM (active); in assay [3] it was 18.3 µM (active); in assay [4], 183 nM (active). Moreover, the Potency entry in assay [2] was “inactive”.
`CN(C)C(=O)Nc1cc(-c2ccccc2)ccc1N(C)C`: in assay [1], the Potency was 15.1 µM (active). In addition, the Potency result in assay [2] and in assay [4] was “inactive” each time.
On to `O=C(Nc1ccccc1)c1ccc(Nc2nnc(-c3ccc(O)cc3)c3ccccc23)cc1`, for which the Potency in assay [1] was 6.01 µM (active). For the same compound, the Potency entry in assay [2] was “inactive”.
`CC(C)(O)c1ccn2c(-c3ccc(F)c(-c4ccc(F)cc4C#N)c3)cnc2c1F`: in assay [1], the Potency is 0.756 µM (active).
For the compound `Cc1ccc(-c2cn3c4c(sc3n2)CCCC4)cc1`, in assay [1], the Potency is 16.9 µM (active).
For the compound `COc1ccc(NC(=O)c2ccc(-c3ccc(C(=N)N)cc3C)cc2)cc1N1CCN(C)CC1`, the Potency result in assay [1] and in assay [3] was “inactive” each time.
As to `Cc1ccnn1-c1ccc(C(=O)N2CCN(S(=O)(=O)c3ccc(Cl)c(C(F)(F)F)c3)CC2)cc1`, the Potency in assay [1] was 6.74 µM (active).
Turning to `COC(=O)c1cc(Br)cnc1N1CCC(NC2CCCCC2)C(O)C1` (stereo not drawn), the Potency entry in assay [1] and in assay [3] was “inactive” in each case.
As to `C=C1CCN([C@H](C)[C@](O)(Cn2cncn2)c2ccc(F)cc2F)CC1`, the Potency in assay [1] was 0.477 µM (active).
Regarding `COc1cccc(OCCCN)c1-c1cc(Nc2cnc(C#N)cn2)n[nH]1`, in assay [1], the Potency entry is “inactive”. The Potency in assay [2] was 50.1 µM (active) and 21.8 µM (active); in assay [3], 0.0103 µM (active); in assay [4] it was 10.3 nM (active).
With `O=C(O)c1cc(N(Cc2ccc(C3CCCCC3)cc2)C(=O)c2ccc(Oc3ccccc3)cc2)ccc1O`, the values for the Potency in assay [1] and in assay [2] were 23.9 µM (active) and 30.8 µM (active), respectively.
In the case of `CC(C)S(=O)(=O)NC[C@H](C)c1ccc(-c2ccc(CCNS(C)(=O)=O)cc2)cc1`, the Potency is 10.7 µM (active) in assay [1] and 6.49 µM (active) in assay [3].
Regarding `Nc1cccc(CNC(=O)c2ccc(Oc3ccc(OCc4cccc(F)c4)cc3)nc2)c1`, the Potency is 9.52 µM (active) in assay [1] and 11.5 µM (active) in assay [3].
With `COc1cc2c(Nc3cc(F)c(Cl)c(Cl)c3)ncnc2cc1OCC1CCCN(C)CCC1`, the Potency in assay [1] was 19 µM (active); in assay [2], 31.6 µM (active); in assay [3], 3.25 µM (active); in assay [4], 5150 nM (active).
Turning to `NCCOc1cc(C(=O)Nc2cc(OCCN)c3ccccc3n2)nc(C(=O)Nc2cc(OCCN)c3ccccc3n2)c1`, the Potency entry in assay [1] was “inactive”. Further, the Potency in assay [2] was 43.5 µM (active); in assay [3], 4.09 µM (active) and 7.42 µM (active); in assay [4], 5.78 µM (active) and 8.33 µM (active).
For the compound `Cc1[nH]c(/C=C2\C(=O)Nc3cc(-c4ccccc4)ccc32)c(C)c1CCC(=O)O`, the Potency was 12 µM (active) in assay [1], 49.4 µM (active) in assay [2], 23 µM (active) in assay [3] and 23000 nM (active) in assay [4].
For `CCc1ccc(-c2nc(CSCC(=O)NCCc3ccccc3)c(C)o2)cc1`, in assay [1], the Potency was 8.49 µM (active).
Regarding `CCCn1cc2c(nc(NC(=O)Nc3ccc(OC)cc3)n3nc(-c4ccco4)nc23)n1`, in assay [1], the Potency is 6.01 µM (active).
For the compound `Cc1c(NC(=O)c2cc3c(s2)CCCC3)cccc1-c1cn(C)c(=O)c(Nc2ccc(C3C(=O)N(C)CCN3C)cc2)n1` (stereo not drawn), the Potency is 1.2 µM (active) in assay [1] and 12.9 µM (active) in assay [3].
Turning to `CCC[C@@]1(CCc2ccccc2)CC(O)=C([C@H](CC)c2cccc(NS(=O)(=O)c3ccc(C(F)(F)F)cn3)c2)C(=O)O1`, the Potency in assay [1] was 26.8 µM (active).
On to `CC(=O)Nc1cccc(Nc2ncnc(N3CCC(OCc4ccc(OC(F)(F)F)cc4)CC3)n2)c1C`, for which the Potency in assay [1] was 13.5 µM (active).
Take `Cc1[nH]cnc1C[C@H]1CCc2c(C)c3ccccc3n2C1=O`: in assay [1], the Potency was 0.19 µM (active).
The same measure, in the same setting: then `COc1ccc(C#Cc2ccc(C(=O)N3CCC[C@@H](CO)C3)cc2)cc1`, with 21.3 µM (active).
Same read-out and setting: then `Nc1nc2c(s1)CCN(Cc1ccc(Cl)cc1)CC2`, with 15.1 µM (active).
For `COc1ccc2nc(-c3cc(OC)c(OC)c(OC)c3)cc(C(=O)NCC(=O)Nc3ccc(C(C)=O)cc3)c2c1`, the Potency is 7.56 µM (active) in assay [1] and 12.9 µM (active) in assay [3]. For the same compound, the Potency entry in assay [2] is “inactive”.
As for `CC(C)c1ccc(-c2cc(=O)c3ccccc3o2)cc1`, the Potency is 5.35 µM (active) in assay [1] and 23 µM (active) in assay [3].
On to `O=C(Nc1ccc(C(F)(F)F)cn1)N1CCN(c2ncccc2C(F)(F)F)CC1`, for which the Potency in assay [1] is 3.01 µM (active).
As to `Nc1c(CC(=O)O)cccc1C(=O)c1ccccc1`, the Potency result in assay [1] was “inactive”.
As to `COc1ccc(OC)c(-c2ccc(NC(=O)c3ccncc3F)cc2)c1`, in assay [1], the Potency was 1.51 µM (active).
Regarding `CN[C@H]1CC[C@@H](c2ccc(Cl)c(Cl)c2)c2ccccc21`, the Potency in assay [1] was 15.5 µM (active); in assay [3], 6.68 µM (active) and 9.34 µM (active); in assay [4], 2.66 µM (active) and 9.34 µM (active). Besides, the call with Papain (Carica papaya) was inactive.
`Cc1ccc(N2CCN(S(=O)(=O)N3CCCCC3)CC2)c(C)c1`: the Potency in assay [1] was 0.849 µM (active).
On to `O=C(NC1CCC1)c1ccc(C#Cc2cccc(F)c2)nc1`, for which the Potency entry in assay [1] and in assay [3] was “inactive” in each case.
Take `COc1ccc(-c2csc(NC(=O)[C@H]3CCCCN3S(=O)(=O)c3ccc(C)cc3)n2)cc1`: the Potency in assay [1] is 2.13 µM (active); in assay [3], 18.3 µM (active).
Turning to `O=C(O)c1cccc(-c2ccc(-c3cn(C(=O)N4CCCCC4Cc4ccccc4)nn3)cc2)c1` (stereo not drawn), the Potency in assay [1] is 8.49 µM (active).
The same measure, in the same setting: in the case of `CN1CCN(C2=Nc3ccccc3Nc3ccc(Cl)cc32)CC1` it was 13.5 µM (active).
Regarding `Cc1ccc(NC(=O)N2CCN(c3nc(N)nc4sc(-c5cccnc5)nc34)CC2)cc1`, the Potency in assay [1] is 3.01 µM (active); in assay [3], 0.258 µM (active); in assay [4] it was 230 nM (active). Besides, the Potency result in assay [2] is “inactive”.
